From PubChem BioAssay (NCATS)
Records with an inconclusive call do not appear. Activity calls are given as the source filed them. Unless noted, calls come from the whole dose curve; as a rule, active = well fitted curve in the direction sought with a large enough effect; inconclusive = small, poorly fitted or top-dose-only effect, or another doubt; inactive = no such curve, though single readings can be large; an effect the other way counts as inactive or inconclusive.

Key:
[1] = biological target: Nucleoprotein (Lymphocytic choriomeningitis virus (strain Armstrong)) (UniProt P09992); test: qHTS for Inhibitors of the Functional Ribonucleoprotein Complex (vRNP) of Lymphocytic Choriomeningitis Arenaviruses (LCMV): LCMV Primary Screen - GLuc reporter signal (AID 1347086; calls by dose curve; note: series mostly up to about 57 µM; nearly all actives have a fitted effect of over 70% in size)
Chain of Nucleoprotein (Lymphocytic choriomeningitis virus (strain Armstrong)) (P09992 whole entry, looked up): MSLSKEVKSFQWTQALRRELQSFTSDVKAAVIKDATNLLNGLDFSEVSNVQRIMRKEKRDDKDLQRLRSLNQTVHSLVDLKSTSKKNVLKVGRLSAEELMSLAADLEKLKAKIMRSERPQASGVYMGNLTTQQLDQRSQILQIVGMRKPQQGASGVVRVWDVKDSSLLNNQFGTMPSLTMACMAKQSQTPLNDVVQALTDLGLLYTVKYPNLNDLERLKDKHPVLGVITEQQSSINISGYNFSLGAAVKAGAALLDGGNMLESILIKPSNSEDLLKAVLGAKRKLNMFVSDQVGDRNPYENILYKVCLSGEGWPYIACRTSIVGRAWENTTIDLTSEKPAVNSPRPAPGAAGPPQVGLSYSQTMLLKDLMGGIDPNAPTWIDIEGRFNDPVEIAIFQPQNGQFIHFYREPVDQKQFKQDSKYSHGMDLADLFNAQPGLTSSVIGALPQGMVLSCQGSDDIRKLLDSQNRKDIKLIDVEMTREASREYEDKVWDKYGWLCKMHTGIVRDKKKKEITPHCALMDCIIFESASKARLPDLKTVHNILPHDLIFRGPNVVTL

[2] = qHTS of pediatric cancer cell lines to identify multiple opportunities for drug repurposing: Primary screen for TC32 cells (AID 1347089); note: nearly all actives have a fitted effect of over 60% in size
In short: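 TC32 cells, 500-1,000/well in growth medium, compound-treated 48 h at 37 °C; viability from CellTiter-Glo luminescence. Primary screen: MIPE 11-point (0.78 nM–46 µM final), NPC 8-point (0.59 nM–46 µM final); confirmatory at 11-point dilutions.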

[3] = qHTS of pediatric cancer cell lines to identify multiple opportunities for drug repurposing: Primary screen for DAOY cells (AID 1347090); note: series mostly up to about 46 µM; nearly all actives have a fitted effect of over 55% in size
In short: (§1)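 Viability measured as metabolically active cells via CellTiter-Glo luminescence following 48 hours of compound exposure, 11-point dilutions in confirmatory testing. 500-1,000 cells/well plated 5 hours before dosing; controls were DMSO and 2.3 µM bortezomib.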

[4] = qHTS of pediatric cancer cell lines to identify multiple opportunities for drug repurposing: Primary screen for SJ-GBM2 cells (AID 1347091)
In short: as §1

[5] = qHTS of pediatric cancer cell lines to identify multiple opportunities for drug repurposing: Primary screen for A673 cells (AID 1347092); note: nearly all actives have a fitted effect of over 45% in size
In short: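 A673 cells (500-1,000 cells/well) were treated 48 hours at 37 degrees C with compounds at 11-point (0.78 nM to 46 µM) or 8-point (0.59 nM to 46 µM) dilutions. Viability read by CellTiter-Glo luminescence; concentration-response curves fitted.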

[6] = qHTS of pediatric cancer cell lines to identify multiple opportunities for drug repurposing: Primary screen for SK-N-MC cells (AID 1347093); note: series mostly up to about 46 µM
In short: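 Metabolically active cells were quantified by ATP-dependent luminescence (CellTiter-Glo, 15 min at room temperature) following 48 h treatment. Cells had been plated at 500-1,000 per well and settled for 5 h beforehand.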

[7] = qHTS of pediatric cancer cell lines to identify multiple opportunities for drug repurposing: Primary screen for BT-37 cells (AID 1347094); note: series mostly up to about 57 µM
In short: (§2)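 Phenotypic viability qHTS, 48 h compound exposure, CellTiter-Glo luminescence read-out; multi-concentration dosing so that potency and efficacy derive directly from the primary screen's curves.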

[8] = qHTS of pediatric cancer cell lines to identify multiple opportunities for drug repurposing: Primary screen for NB-EBc1 cells (AID 1347095)
In short: as §2

[9] = qHTS of pediatric cancer cell lines to identify multiple opportunities for drug repurposing: Primary screen for U-2 OS cells (AID 1347096); note: nearly all actives have a fitted effect of over 50% in size
In short: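 Viability after 48 h compound treatment at 37C, 500-1,000 cells/well, read as ATP luminescence with CellTiter-Glo. Primary screens used 11-point (MIPE, 0.78 nM-46 µM) or 8-point (NPC, 0.59 nM-46 µM) final concentrations; follow-up screens used 11-point dilutions.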

[10] = qHTS of pediatric cancer cell lines to identify multiple opportunities for drug repurposing: Primary screen for Saos-2 cells (AID 1347097); note: nearly all actives have a fitted effect of over 40% in size
In short: as §2

Measured: Potency

CC(=O)NC1CCSC1=O (stereo not given)
not listed: [10]
inactive: all other assays above

C[N+]1(CCF)[C@@H]2CC[C@H]1CC(OC(=O)C(O)(c1ccccc1)c1ccccc1)C2 (stereo not given in full)
not listed: [10]
inactive: all other assays above

COC(=O)C(Cl)C(=O)OC
not listed: [10]
inactive: all other assays above

Nc1ccccc1
inactive: all assays above

CC(=O)OCC1=C(C(=O)O)N2C(=O)[C@@H](N)[C@H]2SC1
inactive: all assays above

COC(=O)[C@@H](N)CCCN/C(N)=N/[N+](=O)[O-]
not listed: [10]
inactive: all other assays above

O=C(N/N=C/c1ccc([N+](=O)[O-])o1)c1cc([N+](=O)[O-])cc([N+](=O)[O-])c1O
not listed: [10]
inactive: all other assays above

c1ccc2c(c1)sc1ccccc12
not listed: [10]
inactive: all other assays above

C#CC(O)(C=CCl)CC (stereo not given)
inactive: all assays above

CC(C)NC(C)C
not listed: [10]
inactive: all other assays above

Cc1ncsc1CCCl
not listed: [10]
inactive: all other assays above

COP(=S)(OC)Oc1ccc(S(=O)(=O)N(C)C)cc1
not listed: [10]
inactive: all other assays above

CC(C(=O)c1ccccc1)N(C)C (stereo not given)
not listed: [10]
inactive: all other assays above

C=CCC1(C(C)CC)C(=O)NC(=O)NC1=O (stereo not given)
not listed: [10]
inactive: all other assays above

CC(C)(C)NCC(O)c1cc(Cl)c(N)c(C(F)(F)F)c1 (stereo not given)
not listed: [10]
inactive: all other assays above

COc1cc(CC(C)N)cc(OC)c1OC (stereo not given)
not listed: [10]
inactive: all other assays above

CN1C(=O)NC(=O)C(C)(C2=CCCCC2)C1=O (stereo not given)
not listed: [10]
inactive: all other assays above

CCCCCCC(=O)CCCCCC/C=C/C[C@@H](O)[C@H](O)[C@@](N)(CO)C(=O)O
not listed: [10]
inactive: all other assays above

CCN[C@@H](C)Cc1ccccc1
not listed: [10]
inactive: all other assays above

CN(C)CCc1c[nH]c2cccc(OP(=O)(O)O)c12
not listed: [10]
inactive: all other assays above

COc1ccc2c3c1O[C@H]1[C@H](O)CC[C@H]4[C@@H](C2)N(C)CC[C@@]341
not listed: [10]
inactive: all other assays above

CN1CCC(O)(c2ccc(F)cc2)C(C(=O)c2ccc(F)cc2)C1 (stereo not given)
not listed: [10]
inactive: all other assays above

COc1c2c(cc3c1OCO3)CCN(C)C2
not listed: [10]
inactive: all other assays above

Nc1ccccc1C(=O)O
inactive: all assays above

CC1(C)C(C=C(Cl)Cl)C1C(=O)OC(C#N)c1cccc(Oc2ccccc2)c1 (stereo not given)
inactive: all assays above
